Among the data in PMC7862700, “An all-to-all approach to the identification of sequence-specific readers for epigenetic DNA modifications on cytosine” are binding signal values, retold here.

Holding throughout (assay): DAPPL (digital affinity profiling via proximity ligation, sequencing); 10 mM Tris-HCl pH 7.5, 50 mM NaCl, 1 mM DTT, 4% glycerol, room temperature, 30 min; GST-TFs on glutathione beads, 16-mer random dsDNA library, 0.1% formaldehyde crosslink after washing; high values mean tight binding
What all share (conditions): protein: recombinant; tags: N-terminal GST; dsDNA, one strand shown

In one experiment the target is T1, FEV (Homo sapiens, UniProt Q99581 1-238).
T1 sequence: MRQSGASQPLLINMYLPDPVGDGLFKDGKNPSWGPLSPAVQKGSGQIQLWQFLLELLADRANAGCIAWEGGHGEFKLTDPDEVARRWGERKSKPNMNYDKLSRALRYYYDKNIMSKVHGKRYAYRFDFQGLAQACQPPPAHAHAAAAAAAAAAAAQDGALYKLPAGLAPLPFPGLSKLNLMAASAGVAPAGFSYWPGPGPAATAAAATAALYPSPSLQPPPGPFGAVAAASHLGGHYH
In short, it runs like this:
(§1)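 Binding signal is given per hexamer as its read frequency for a factor divided by its frequency in the tag-only sample. GST-fused human transcription factors were expressed in yeast, captured on glutathione beads, barcoded with DNA and pooled with that sample, then incubated with 200 nmole of a 16-mer random double-stranded DNA library in Tris/NaCl/DTT/glycerol buffer for 30 min at room temperature. The pools were then washed, crosslinked, proximity-ligated, amplified by PCR and sequenced on an Illumina NextSeq500.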

In a further experiment the target is ETV5 (Homo sapiens, UniProt P41161 1-510). In short, it runs like this:
as §1

For the next experiment, the target named is T2, SPIC (Homo sapiens, UniProt Q8N5J4 1-248).
T2 sequence: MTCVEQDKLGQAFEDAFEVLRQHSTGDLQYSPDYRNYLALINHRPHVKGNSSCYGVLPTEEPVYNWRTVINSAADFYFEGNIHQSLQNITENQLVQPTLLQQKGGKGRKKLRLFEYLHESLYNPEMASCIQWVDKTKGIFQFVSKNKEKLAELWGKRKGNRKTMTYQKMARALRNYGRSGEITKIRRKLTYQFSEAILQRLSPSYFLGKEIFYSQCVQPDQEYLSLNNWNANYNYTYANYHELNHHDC
In short, it runs like this:
as §1

A further experiment deals with ELF4 (Homo sapiens, UniProt Q99607 1-663). Summed up: as §1
Sequence of ELF4 (Q99607 whole entry): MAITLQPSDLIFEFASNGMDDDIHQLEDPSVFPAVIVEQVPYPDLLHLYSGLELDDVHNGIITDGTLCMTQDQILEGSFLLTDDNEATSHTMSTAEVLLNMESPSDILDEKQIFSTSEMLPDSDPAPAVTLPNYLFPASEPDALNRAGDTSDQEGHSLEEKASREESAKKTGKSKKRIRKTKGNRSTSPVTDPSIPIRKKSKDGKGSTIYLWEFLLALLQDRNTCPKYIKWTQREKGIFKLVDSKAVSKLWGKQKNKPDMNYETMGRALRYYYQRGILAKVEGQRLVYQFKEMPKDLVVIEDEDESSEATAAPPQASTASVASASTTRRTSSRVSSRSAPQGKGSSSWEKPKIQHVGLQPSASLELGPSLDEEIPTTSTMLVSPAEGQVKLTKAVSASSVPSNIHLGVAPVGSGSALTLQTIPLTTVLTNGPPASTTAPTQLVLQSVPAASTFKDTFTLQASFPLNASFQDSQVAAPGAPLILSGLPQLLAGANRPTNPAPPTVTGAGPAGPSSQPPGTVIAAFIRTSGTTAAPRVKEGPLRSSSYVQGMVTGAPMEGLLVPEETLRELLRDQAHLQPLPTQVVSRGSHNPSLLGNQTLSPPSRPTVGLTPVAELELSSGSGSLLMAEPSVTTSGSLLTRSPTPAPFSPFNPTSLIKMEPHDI
A further experiment has as its target T3, ELK4 (Homo sapiens, UniProt P28324-2 1-405).
T3 sequence: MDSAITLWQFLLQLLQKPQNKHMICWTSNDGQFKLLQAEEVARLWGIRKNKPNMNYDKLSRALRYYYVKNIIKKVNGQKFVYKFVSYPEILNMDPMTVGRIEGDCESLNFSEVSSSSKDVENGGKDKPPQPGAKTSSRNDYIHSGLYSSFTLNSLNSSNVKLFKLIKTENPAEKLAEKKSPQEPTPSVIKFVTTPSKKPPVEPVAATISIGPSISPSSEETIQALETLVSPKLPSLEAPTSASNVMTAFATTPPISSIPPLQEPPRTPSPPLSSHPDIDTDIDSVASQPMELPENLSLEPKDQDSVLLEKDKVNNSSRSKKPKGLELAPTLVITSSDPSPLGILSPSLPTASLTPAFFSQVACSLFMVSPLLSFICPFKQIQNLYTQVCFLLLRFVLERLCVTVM
In short, it runs like this:
as §1

In a further experiment the target is T4, ETV2 (Homo sapiens, UniProt O00321 1-342).
T4 sequence: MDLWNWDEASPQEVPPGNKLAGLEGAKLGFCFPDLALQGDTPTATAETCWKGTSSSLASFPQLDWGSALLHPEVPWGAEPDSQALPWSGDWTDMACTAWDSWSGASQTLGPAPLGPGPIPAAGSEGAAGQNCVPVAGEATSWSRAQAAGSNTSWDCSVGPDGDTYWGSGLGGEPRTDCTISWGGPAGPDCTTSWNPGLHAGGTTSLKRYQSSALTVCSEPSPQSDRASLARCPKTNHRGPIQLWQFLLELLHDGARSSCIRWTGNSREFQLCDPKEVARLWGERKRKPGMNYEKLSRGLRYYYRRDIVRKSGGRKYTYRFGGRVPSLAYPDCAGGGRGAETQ
In short, it runs like this: as §1

For another experiment, the target named is T5, ELF3 (Homo sapiens, UniProt P78545 1-371).
T5 sequence: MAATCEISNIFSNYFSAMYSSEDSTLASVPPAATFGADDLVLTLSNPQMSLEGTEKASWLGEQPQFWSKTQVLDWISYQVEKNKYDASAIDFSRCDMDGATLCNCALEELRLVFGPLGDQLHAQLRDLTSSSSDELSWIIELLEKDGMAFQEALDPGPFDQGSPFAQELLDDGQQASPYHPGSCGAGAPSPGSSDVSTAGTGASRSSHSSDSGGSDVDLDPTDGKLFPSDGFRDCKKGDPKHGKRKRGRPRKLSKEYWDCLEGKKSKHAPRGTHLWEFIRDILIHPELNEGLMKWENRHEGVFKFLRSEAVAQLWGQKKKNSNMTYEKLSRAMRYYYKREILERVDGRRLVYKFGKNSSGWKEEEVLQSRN
Summed up:
as §1

The next experiment deals with ETV1 (Homo sapiens, UniProt P50549 1-477). In short, it runs like this: as §1
Sequence of ETV1 (P50549 whole entry): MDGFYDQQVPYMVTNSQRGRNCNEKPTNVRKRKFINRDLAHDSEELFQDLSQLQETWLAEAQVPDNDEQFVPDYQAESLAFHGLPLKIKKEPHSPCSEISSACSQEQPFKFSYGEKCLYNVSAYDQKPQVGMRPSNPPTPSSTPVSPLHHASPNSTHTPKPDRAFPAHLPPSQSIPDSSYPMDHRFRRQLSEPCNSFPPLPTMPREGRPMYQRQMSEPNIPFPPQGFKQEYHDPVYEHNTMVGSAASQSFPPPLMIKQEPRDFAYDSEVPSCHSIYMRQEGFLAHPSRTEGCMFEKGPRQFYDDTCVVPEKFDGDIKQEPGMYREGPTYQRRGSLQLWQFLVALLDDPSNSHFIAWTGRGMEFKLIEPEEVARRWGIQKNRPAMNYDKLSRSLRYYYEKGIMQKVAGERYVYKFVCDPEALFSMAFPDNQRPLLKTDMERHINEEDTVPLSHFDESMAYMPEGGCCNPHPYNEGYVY

Sequence of ETV5 (P41161 whole entry): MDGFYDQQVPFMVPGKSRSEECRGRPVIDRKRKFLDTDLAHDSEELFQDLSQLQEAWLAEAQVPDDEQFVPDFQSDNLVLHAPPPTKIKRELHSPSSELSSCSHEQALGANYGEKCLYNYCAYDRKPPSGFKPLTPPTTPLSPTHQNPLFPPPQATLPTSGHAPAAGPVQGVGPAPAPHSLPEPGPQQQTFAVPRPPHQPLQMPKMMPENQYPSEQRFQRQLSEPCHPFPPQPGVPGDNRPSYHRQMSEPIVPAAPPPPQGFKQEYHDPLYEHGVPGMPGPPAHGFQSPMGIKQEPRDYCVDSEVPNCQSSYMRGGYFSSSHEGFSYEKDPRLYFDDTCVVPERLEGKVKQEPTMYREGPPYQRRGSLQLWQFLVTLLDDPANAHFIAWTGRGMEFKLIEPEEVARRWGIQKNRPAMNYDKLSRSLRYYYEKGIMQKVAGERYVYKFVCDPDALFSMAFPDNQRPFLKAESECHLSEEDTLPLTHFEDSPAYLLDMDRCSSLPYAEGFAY

Regarding GTCCCT, the binding signal is 1.28 fold enrichment (6-mer frequency, TF over GST control) with FEV; 1.18 fold enrichment (6-mer frequency, TF over GST control) with ETV5; 1.29 fold enrichment (6-mer frequency, TF over GST control) in the experiment with SPIC; 1.31 fold enrichment (6-mer frequency, TF over GST control) with ELF4; 1.27 fold enrichment (6-mer frequency, TF over GST control) in the experiment with ELK4; 1.22 fold enrichment (6-mer frequency, TF over GST control) with ETV2. Moreover, the binding signal with ELF3 is 1.23 fold enrichment (6-mer frequency, TF over GST control); with ETV1, 1.26 fold enrichment (6-mer frequency, TF over GST control).
AGTGTT: the binding signal with FEV was 1.02 fold enrichment (6-mer frequency, TF over GST control); with ETV5, 1.06 fold enrichment (6-mer frequency, TF over GST control); in the experiment with SPIC, 1.18 fold enrichment (6-mer frequency, TF over GST control); with ELF4, 1.05 fold enrichment (6-mer frequency, TF over GST control); with ELK4, 1.08 fold enrichment (6-mer frequency, TF over GST control); with ETV2, 1.07 fold enrichment (6-mer frequency, TF over GST control). Further, the binding signal was 1.26 fold enrichment (6-mer frequency, TF over GST control) with ELF3 and 1.06 fold enrichment (6-mer frequency, TF over GST control) with ETV1.
On to CACCAC, for which the binding signal with FEV was 1.19 fold enrichment (6-mer frequency, TF over GST control); with ETV5, 1.1 fold enrichment (6-mer frequency, TF over GST control); in the experiment with SPIC, 1.3 fold enrichment (6-mer frequency, TF over GST control); in the experiment with ELF4, 1.13 fold enrichment (6-mer frequency, TF over GST control); in the experiment with ELK4, 1.22 fold enrichment (6-mer frequency, TF over GST control); in the experiment with ETV2, 1.14 fold enrichment (6-mer frequency, TF over GST control). For the same sequence, the binding signal with ELF3 was 1.24 fold enrichment (6-mer frequency, TF over GST control); with ETV1, 1.16 fold enrichment (6-mer frequency, TF over GST control).
Consider ACAGGA, for which the binding signal with FEV is 1.18 fold enrichment (6-mer frequency, TF over GST control); in the experiment with ETV5 it was 1.19 fold enrichment (6-mer frequency, TF over GST control); with SPIC, 1.07 fold enrichment (6-mer frequency, TF over GST control); with ELF4, 1.04 fold enrichment (6-mer frequency, TF over GST control); with ELK4, 1.04 fold enrichment (6-mer frequency, TF over GST control); with ETV2 it was 1.06 fold enrichment (6-mer frequency, TF over GST control). Moreover, the binding signal with ELF3 was 1.15 fold enrichment (6-mer frequency, TF over GST control); in the experiment with ETV1, 1.16 fold enrichment (6-mer frequency, TF over GST control).
Regarding GGAAAC, the binding signal in the experiment with FEV was 1.67 fold enrichment (6-mer frequency, TF over GST control); with ETV5, 1.43 fold enrichment (6-mer frequency, TF over GST control); in the experiment with SPIC, 1.26 fold enrichment (6-mer frequency, TF over GST control); with ELF4, 1.2 fold enrichment (6-mer frequency, TF over GST control); with ELK4, 1.01 fold enrichment (6-mer frequency, TF over GST control); with ETV2, 1.35 fold enrichment (6-mer frequency, TF over GST control). For the same sequence, the binding signal with ELF3 was 1.42 fold enrichment (6-mer frequency, TF over GST control); with ETV1, 1.35 fold enrichment (6-mer frequency, TF over GST control).
Turning to GAAACG, the binding signal with FEV was 1.36 fold enrichment (6-mer frequency, TF over GST control); in the experiment with ETV5 it was 1.21 fold enrichment (6-mer frequency, TF over GST control); with SPIC, 1.19 fold enrichment (6-mer frequency, TF over GST control); in the experiment with ELF4, 1.14 fold enrichment (6-mer frequency, TF over GST control); with ELK4, 1.05 fold enrichment (6-mer frequency, TF over GST control); with ETV2, 1.28 fold enrichment (6-mer frequency, TF over GST control). Moreover, the binding signal in the experiment with ELF3 is 1.27 fold enrichment (6-mer frequency, TF over GST control); with ETV1, 1.29 fold enrichment (6-mer frequency, TF over GST control).
In the case of GTCCCG, the binding signal was 1.24 fold enrichment (6-mer frequency, TF over GST control) with FEV; 1.19 fold enrichment (6-mer frequency, TF over GST control) in the experiment with ETV5; 1.23 fold enrichment (6-mer frequency, TF over GST control) with SPIC; 1.17 fold enrichment (6-mer frequency, TF over GST control) with ELF4; 1.23 fold enrichment (6-mer frequency, TF over GST control) with ELK4; 1.06 fold enrichment (6-mer frequency, TF over GST control) with ETV2. Also, the binding signal with ELF3 was 1.26 fold enrichment (6-mer frequency, TF over GST control); with ETV1, 1.27 fold enrichment (6-mer frequency, TF over GST control).
Take CACCCT: the binding signal with FEV was 1.15 fold enrichment (6-mer frequency, TF over GST control); with ETV5, 1.19 fold enrichment (6-mer frequency, TF over GST control); with SPIC it was 1.13 fold enrichment (6-mer frequency, TF over GST control); with ELF4, 1.24 fold enrichment (6-mer frequency, TF over GST control); in the experiment with ELK4, 1.07 fold enrichment (6-mer frequency, TF over GST control); in the experiment with ETV2 it was 1.26 fold enrichment (6-mer frequency, TF over GST control). The binding signal was 1.08 fold enrichment (6-mer frequency, TF over GST control) with ELF3 and 1.24 fold enrichment (6-mer frequency, TF over GST control) with ETV1.
